# IL1B secr inh: inflammasome signaling inhibition, IL-1 beta readout; THP-1 LPS/ATP IL-1B secretion, AlphaLISA, 16 h; hits give low values; activity change, % at 57.5 µM; actives 4.7% (n = 360,000); AID 743279; in the data active means activity change below about -50%; inconclusive means mostly about -30% to -49%
#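 THP-1 cells pretreated 1 hr with compounds (up to 57.5 uM final), then stimulated with LPS (250 ng/mL final) plus ATP (1.25 mM final); secreted IL-1B measured by AlphaLISA after 16 hr, decreased signal indicating inhibition.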
# DT40 TDP1 CPT: DT40-hTDP1 cell growth loss with CPT. actives 12% (n = 420,000). chicken DT40 Tdp1-/-;hTDP1 cells + 20 nM CPT, ATP luminescence, 48 h. Potency, µM (top dose mostly 46.2 µM), for inactives: at the highest dose activity change, negative = growth inhibition, most hits filed as inhibitors. AID 686979; further: potency means the concentration at half of the fitted maximal effect; nearly all actives have a fitted effect of over 55% in size
#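 Cell growth measured by CellTiter-Glo luminescence after a minimum 48 h, 37 C compound exposure with 20 nM CPT in Tdp1-knockout DT40 cells stably expressing hTDP1, seeded 400/well; qHTS titration format.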
# DT40 TDP1 no CPT: qHTS for Inhibitors of human tyrosyl-DNA phosphodiesterase 1 (TDP1): qHTS in cells in absence of CPT | DT40 Tdp1-/- hTDP1 cells, no CPT, ATP luminescence, 48 h | Potency, µM (highest dose often 46.2 µM), inactives show at the highest dose activity change, negative = growth inhibition, usual class: inhibitors | actives 15% (n = 420,000) | AID 686978, 2013; further: potency means the concentration at half of the fitted maximal effect; nearly all actives have a fitted effect of over 55% in size
#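 Chicken DT40 Tdp1-/- cells stably complemented with human TDP1 were seeded at 400 cells/well with DMSO in place of 20 nM camptothecin. After compound pinning, cells grew at least 48 hr at 37 °C; viability read by CellTiter-Glo luminescence.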
# HT1080-NT tox: kills 2HG-producing HT-1080-NT fibrosarcoma cells; HT-1080-NT fibrosarcoma viability, CellTiter-Glo ATP luminescence, 48 h; Potency, µM (series often up to 46.1 µM), without a hit: at the highest dose activity, negative = less viability, actives largely listed as cytotoxic; actives 1.6% (n = 360,000);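 further: NT is the 2HG producing partner of a matched IDH1 knockdown line; potency means the concentration at half of the fitted maximal effect; 0% = DMSO-treated cells and -100% = media-only wells without cells; nearly all actives have a fitted effect of over 55% in size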
#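 Fibrosarcoma NT cells, 750 per well in 5% FBS RPMI, were exposed to compound for 48 hours. Viability: CellTiter-Glo luminescence.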
# HT1080 IDH1KD tx: toxicity to HT-1080 IDH1 knockdown cells (counter line) | HT-1080 IDH1 knockdown viability, ATP luminescence, 48 h | Potency, µM (titrated, usually from 46.1 µM), for inactives: at the top dose activity, negative = toxicity, usual class: cytotoxic | actives 2% (n = 360,000) | AID 686971;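 further: potency means the concentration at half of the fitted maximal effect; 0% = DMSO wells and -100% = cell-free medium wells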
#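 Knockdown cells (IDH1KD HT-1080) received compounds 2 h after plating at 750 cells/well and were kept 48 h at 37 °C in 5% FBS RPMI. A CellTiter-Glo luminescence read gave % activity for curve fitting.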
# 12-LOX inh: blocks human arachidonate 12S-lipoxygenase; purified 12hLO, xylenol orange hydroperoxide absorbance; actives 1.1% (n = 580,000); Potency, µM (series often up to 108 µM), for inactives: top-dose activity change, negative = inhibition, usual class: inhibitors; AID 1671190; P18054; further: potency means the concentration at half of the fitted maximal effect
# Target sequence (P18054 whole entry, looked up): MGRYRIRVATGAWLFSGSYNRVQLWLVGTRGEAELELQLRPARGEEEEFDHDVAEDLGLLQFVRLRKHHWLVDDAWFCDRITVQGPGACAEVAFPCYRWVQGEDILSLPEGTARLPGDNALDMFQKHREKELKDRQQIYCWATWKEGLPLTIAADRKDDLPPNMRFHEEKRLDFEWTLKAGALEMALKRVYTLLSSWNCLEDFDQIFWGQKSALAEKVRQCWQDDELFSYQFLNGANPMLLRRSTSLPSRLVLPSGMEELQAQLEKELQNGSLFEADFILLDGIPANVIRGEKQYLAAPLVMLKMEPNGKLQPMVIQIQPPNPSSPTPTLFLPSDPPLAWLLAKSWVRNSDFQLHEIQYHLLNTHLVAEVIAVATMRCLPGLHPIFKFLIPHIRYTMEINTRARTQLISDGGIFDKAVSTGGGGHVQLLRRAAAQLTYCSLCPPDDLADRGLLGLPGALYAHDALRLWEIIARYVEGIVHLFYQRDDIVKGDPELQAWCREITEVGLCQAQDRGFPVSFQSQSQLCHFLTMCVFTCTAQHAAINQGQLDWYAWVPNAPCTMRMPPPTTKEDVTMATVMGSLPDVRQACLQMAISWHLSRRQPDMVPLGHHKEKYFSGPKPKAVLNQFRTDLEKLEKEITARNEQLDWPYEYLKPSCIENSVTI
#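 Purified human 12hLO at 150 nM in 25 mM Hepes, 0.01% Triton X-100, pH 7.0, preincubated 15 min at room temperature with compound. Reaction started with 40 uM arachidonic acid, 30 min at room temperature. Hydroperoxide measured by Fe-xylenol orange, 573/405 nm absorbance ratio.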
# * hit, by the source's call; ? = inconclusive; nt = no result given; [ ] = remark or other dose. Only a selection was taken, and hits are over-represented in it overall. Unless noted, the call rests on the fitted dose curve; in most records, active means well fitted curve in the direction sought with a large enough effect; inconclusive means small, poorly fitted or top-dose-only effect, or another doubt; inactive means no such curve, though single readings can be large; an effect the other way counts as inactive or inconclusive. Unless noted, on the % scale 0 is the no-effect control and ±100 the full control effect.
SMILES,IL1B secr inh,DT40 TDP1 CPT,DT40 TDP1 no CPT,HT1080-NT tox,HT1080 IDH1KD tx,12-LOX inh
N#Cc1cc2c([nH]c1=S)CCCCCC2,30,-22%,-12%,15%,20%,16µM*
O=C1CCCN1CCCN1C(=O)[C@H]2CN(Cc3ccccc3)C[C@H]2C1=O,nt,nt,nt,nt,nt,59%
Cc1ccc(-c2onc(C)c2C)cc1S(=O)(=O)N1CCc2ccccc21,nt,13µM*,23µM*,nt,nt,4%
Cc1ccc(C)c(N2CCN(C(=O)c3noc(-c4ccc[nH]c4=O)n3)CC2)c1,nt,nt,nt,nt,nt,40%
Cc1cc2nc(C)c(=O)n(CCC(=O)NCCN3CCN(c4cccc(Cl)c4)CC3)c2cc1C,nt,nt,nt,nt,nt,-4%
c1ccc(Nc2nc(N3CCCCC3)nc(N3CCCCC3)n2)cc1,-11,?,?,?,?,-1%
COc1c(OC(C)=O)ccc(/C=C/c2ccc3cccc(OC)c3n2)c1[N+](=O)[O-],-85*,26µM*,18µM*,?,?,-3%
CCNc1nc(-c2ccc3c(c2)CCC(=O)N3)cs1,nt,nt,nt,nt,nt,20µM*
CCCCN1C(=O)C(O)(CC(=O)c2c(C)n[nH]c2C)c2ccccc21 (stereo unspecified),nt,nt,nt,nt,nt,3%
O=C1NC(=NCc2ccccc2)S/C1=C/c1ccc(O)cc1,-76*,?,12µM*,?,?,?
COCCN1Cc2cccc(C(=O)Nc3ccc(C)cc3)c2C1=O,-68*,-28%,?,6%,-5%,2%
CC1=CC(C)(C)Nc2ccc(OC(=O)C(Sc3ccccc3)c3ccccc3)cc21 (stereo unspecified),nt,nt,nt,nt,nt,-20%
CC(C)NC(=O)CN1CCN(C(=O)c2cc(-c3ccccn3)nc3ccccc23)CC1,nt,nt,nt,nt,nt,0%
CCOC(=O)c1cn(C)nc1S(=O)(=O)N1CCOCC1,nt,nt,nt,nt,nt,11µM*
Nc1ncnc2c1c(I)cn2C1OC(CO)C(O)C1O (stereo unspecified),nt,0.49µM*,0.28µM*,nt,nt,-6%
CCS(=O)(=O)c1ccc(C=NNc2nc3ccccc3o2)cc1,-25,?,23µM*,2%,12%,-5%
Cc1ccccc1CS(=O)(=O)CCC(=O)NCCN1CCN(c2cccc(Cl)c2)CC1,?,23µM*,15µM*,-1%,-3%,11%
Cc1cc(OCCCn2ccnc2)ccc1C(C)C,-21,?,21µM*,5%,-2%,-20%
Cc1ncsc1C(=O)NC(C)c1ccc(F)cc1 (stereo unspecified),nt,nt,nt,nt,nt,39%
[O-]/C(=C(\C(=S)Nc1cccc2ccccc12)[n+]1ccccc1)c1ccc(OC(F)F)cc1,18,?,21µM*,-11%,-17%,-20%
Nc1c(C(=O)NCc2ccccc2)c2nc3ccccc3nc2n1CCCN1CCOCC1,-29,?,-80%,?,?,-26%
CCOc1cc(CNCc2ccccc2)ccc1OCC(=O)NC1CCCCC1,-6,18µM*,16µM*,-14%,1%,8%
CN1CCN(Cc2ccc(-c3ccc(C(C)(C)C#N)cc3)nc2)CC1,nt,nt,nt,nt,nt,20µM*
N#CCSc1cc(C(=O)NC2CC2)c2ccccc2n1,nt,nt,nt,nt,nt,-4%
COc1ccc(Br)cc1/C=N/NC(=O)C[n+]1ccccc1,28,18µM*,13µM*,0%,1%,30%
SMILES,IL1B secr inh,DT40 TDP1 CPT,DT40 TDP1 no CPT,HT1080-NT tox,HT1080 IDH1KD tx,12-LOX inh
COc1ccccc1CN(Cc1cccnc1)S(=O)(=O)c1ccc(-n2cnnn2)c(OC)c1,-12,-2%,21µM*,1%,-1%,7%
O=C(CN1CCN(C(=O)c2ccccc2)CC1)Nc1cc(S(=O)(=O)N2CCCC2)ccc1Cl,7,?,?,-9%[9.24 µM],-2%,11%
CCc1ccc(NC(=O)C2CCCN2S(=O)(=O)c2ccc3c(c2)CCCC(=O)N3)cc1 (stereo unspecified),nt,16µM*,18µM*,nt,nt,-20%
COC(=O)c1ccc(/C=C/c2ccc3cccc(OC(C)=O)c3n2)cc1,13,18µM*,21µM*,-26%,?,-27%
CC(C)(C)C(=O)Nc1ccc(Sc2ccc([N+](=O)[O-])cc2)cc1,-9,8.2µM*,7.3µM*,-14%,-14%,-14%
COCC1CCCN(Cc2cn(-c3ccccc3F)nc2-c2cc(C)sc2C)C1 (stereo unspecified),0,16µM*,18µM*,9%,1%,0%
COc1ccc(S(=O)(=O)N2CCOC23CCN(S(=O)(=O)c2cccs2)CC3)cc1,1,13µM*,16µM*,7%,9%,-6%
CCOC(=O)c1[nH]c2ccccc2c1NC(=O)c1ccc(S(=O)(=O)N2CCCCC2)cc1,13,?,23µM*,-15%,-13%,-7%
CCn1c(=O)n(CC)c2cc(N3CCCC3)c(NC(=O)c3cc(Br)ccc3OC)cc21,-14,?,?,-3%,6%,-15%
Cc1ncoc1C(=O)N1CCC(F)(c2nc(-c3ccncc3)no2)CC1,nt,nt,nt,nt,nt,51%
CC(SCc1cccc(C#N)c1)C(=O)NC(C)(C)C (stereo unspecified),nt,nt,nt,nt,nt,7%
CN(c1ccc(OCC(=O)Nc2ccc(S(N)(=O)=O)cc2)cc1)S(=O)(=O)c1ccc(F)cc1,20,?,?,-4%,-2%,203%
CC(C)CC(N)c1csc(NC(=O)Nc2ccccc2C(C)(C)C)n1 (stereo unspecified),?,?,?,?,?,3%
Cc1ccc(-c2cc(C(=O)N3CCOC(C)C3)n[nH]2)s1 (stereo unspecified),nt,nt,nt,nt,nt,25%
COc1cccc(N(CC(=O)Nc2ccc(C(N)=O)cc2)S(=O)(=O)c2ccccc2)c1,nt,nt,nt,nt,nt,-9%
COc1ccc(C(=O)NCCc2c[nH]c3ccc(OC)cc23)cc1,-10,3%,-19%,20%,25%,4%
CC(C)C[C@H]1CNC(=S)N1C[C@H]1CCCN1C[C@H](CC(C)C)N1C[C@H](Cc2ccc(O)cc2)N(CCc2ccccc2)C1=S,-6,?,18µM*,18µM*,?,-86%
Cc1ccc2[nH]c(=O)c3cc(C(=O)NCC4CCCO4)sc3c2c1 (stereo unspecified),-81*,-10%,?,13%,8%,-10%
CCN(CC)CCCNC(=O)C1CCN(c2ncnc3c2sc2cccc(F)c23)CC1,?,?,?,?,?,-1%
O=C(Nc1cccc(-c2ccc(N3CCOCC3)nn2)c1)c1ccc(Cl)cc1,15,?,-28%,6%,1%,2%
